In PubChem BioAssay one finds composite z-score and z-score data, which are given here for five compounds.

Activity calls are given as the source filed them.

For test [1], the system named is Plasmodium falciparum Sir2 (PF13_0152, Sir2A). The experiment in a line: Plasmodium falciparum Sir2A binding compounds – biochemical, small-molecule microarray, 635 nm fluorescence, primary screen (AID 1098).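 Also: score merges spot fluorescence intensity with its signal-to-noise ratio.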 To be noted: fluorescence 635 nm, higher = more signal.
The nature of test [2]: probe aDKK1 binding to arrayed compounds – biochemical, biotinylated probe, 635/667 nm fluorescence, primary screen (AID 1099).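 Also: score merges 667nm spot fluorescence with signal to noise across triplicate slides.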 To be noted: small-molecule microarray, higher = more signal.
Test [3] in a line: probe aCHRDL2 binding to arrayed compounds – biochemical, biotinylated probe, 635/667 nm fluorescence, primary screen (AID 1100). To be noted: small-molecule microarray, higher = more signal.
Test [4] is described as follows: change in splice reporter luminescence, either direction, cell-based, HEK293, spliceosome inhibition project, primary screen (AID 1101).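 Also: HEK293 cells carrying a splicing-competent luciferase reporter gene; test concentration not given here.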 The note with it: HEK293 splicing luciferase reporter, 24 h, higher = more signal, called active from +8 up or from −8 down. Background: A reporter such as luciferase makes a cellular process visible.
The target in test [5] is Fibroblast growth factor 10 (Homo sapiens) (UniProt O15520). The test is described as follows: compounds binding fibroblast growth factor 10 – biochemical, small-molecule microarray, 635 nm fluorescence, primary screen (AID 1102). The note with it: FGF10 binding, fluorescence 635 nm, higher = more signal.
Chain of Fibroblast growth factor 10 (Homo sapiens) (O15520 whole entry, looked up): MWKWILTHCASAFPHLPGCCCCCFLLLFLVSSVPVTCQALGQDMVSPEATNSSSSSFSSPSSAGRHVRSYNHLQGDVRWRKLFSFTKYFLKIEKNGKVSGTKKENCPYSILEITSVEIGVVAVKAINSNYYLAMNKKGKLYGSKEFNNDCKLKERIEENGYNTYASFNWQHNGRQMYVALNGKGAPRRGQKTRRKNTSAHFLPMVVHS
Test [6] concerns glycogen synthase kinase-3 (GSK3A per assay name; protocol says GSK3B). The test is described as follows: compounds binding glycogen synthase kinase-3 – biochemical, small-molecule microarray, 635 nm fluorescence, GSK3A, primary screen (AID 1103). Also: the record names both GSK3A and GSK3B. To be noted: fluorescence 635 nm, higher = more signal.
Test [7] deals with Epidermal growth factor receptor (Homo sapiens) (UniProt P00533). The experiment in a line: compounds binding epidermal growth factor receptor – biochemical, small-molecule microarray, 635 nm fluorescence, primary screen (AID 1104).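 Also: score merges 667 nm emission intensity with spot signal to noise over triplicate slides.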 To be noted: EGFR binding, higher = more signal.
Chain of Epidermal growth factor receptor (Homo sapiens) (P00533 whole entry, looked up): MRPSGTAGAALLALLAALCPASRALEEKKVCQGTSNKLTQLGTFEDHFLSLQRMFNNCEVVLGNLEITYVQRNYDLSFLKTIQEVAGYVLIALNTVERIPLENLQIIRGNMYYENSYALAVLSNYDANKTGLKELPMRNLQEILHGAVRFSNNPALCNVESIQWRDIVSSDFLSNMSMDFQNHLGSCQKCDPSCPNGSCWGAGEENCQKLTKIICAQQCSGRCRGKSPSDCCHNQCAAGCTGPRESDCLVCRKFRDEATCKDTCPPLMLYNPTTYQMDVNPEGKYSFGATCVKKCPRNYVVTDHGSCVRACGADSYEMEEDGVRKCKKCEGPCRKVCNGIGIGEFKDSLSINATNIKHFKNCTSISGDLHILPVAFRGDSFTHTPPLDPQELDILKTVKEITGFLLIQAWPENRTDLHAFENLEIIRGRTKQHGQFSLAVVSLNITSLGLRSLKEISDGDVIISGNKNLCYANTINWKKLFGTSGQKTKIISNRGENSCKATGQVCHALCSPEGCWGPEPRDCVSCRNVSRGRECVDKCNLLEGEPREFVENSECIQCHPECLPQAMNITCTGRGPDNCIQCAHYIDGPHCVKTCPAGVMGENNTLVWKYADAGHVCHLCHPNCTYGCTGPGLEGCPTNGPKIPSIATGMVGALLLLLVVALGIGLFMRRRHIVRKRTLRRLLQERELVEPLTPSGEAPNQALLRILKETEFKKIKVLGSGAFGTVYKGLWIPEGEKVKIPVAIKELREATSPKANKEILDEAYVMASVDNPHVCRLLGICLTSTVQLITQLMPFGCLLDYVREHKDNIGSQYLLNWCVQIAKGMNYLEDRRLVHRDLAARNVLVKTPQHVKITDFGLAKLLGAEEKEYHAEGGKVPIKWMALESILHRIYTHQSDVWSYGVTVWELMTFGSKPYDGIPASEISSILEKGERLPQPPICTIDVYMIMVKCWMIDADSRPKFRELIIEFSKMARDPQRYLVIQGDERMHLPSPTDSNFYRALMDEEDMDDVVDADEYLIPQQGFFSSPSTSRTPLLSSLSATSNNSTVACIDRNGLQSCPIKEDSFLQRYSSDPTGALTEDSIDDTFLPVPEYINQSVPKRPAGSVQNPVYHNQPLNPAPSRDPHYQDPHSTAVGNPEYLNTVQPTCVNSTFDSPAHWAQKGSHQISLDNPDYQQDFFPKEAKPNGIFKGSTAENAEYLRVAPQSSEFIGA
Test [8] concerns the target Follistatin-related protein 3 (Homo sapiens) (UniProt O95633). The experiment in a line: compounds binding follistatin-related protein 3 – biochemical, small-molecule microarray, 635 nm fluorescence, primary screen (AID 1105).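 Also: score merges emission near 667 nm and signal to noise per printed spot across three slides.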 To be noted: FSTL3 binding, higher = more signal.
The target in test [9] is Dickkopf-related protein 1 (Homo sapiens) (UniProt O94907). The experiment in a line: small molecules binding DKK1 protein – biochemical, small-molecule microarray, 635 nm fluorescence scan, primary screen (AID 1106).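 Also: score merges emission near 667 nm with signal to noise over three replicate slides.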 The note with it: higher = more signal.
Chain of Dickkopf-related protein 1 (Homo sapiens) (O94907 whole entry, looked up): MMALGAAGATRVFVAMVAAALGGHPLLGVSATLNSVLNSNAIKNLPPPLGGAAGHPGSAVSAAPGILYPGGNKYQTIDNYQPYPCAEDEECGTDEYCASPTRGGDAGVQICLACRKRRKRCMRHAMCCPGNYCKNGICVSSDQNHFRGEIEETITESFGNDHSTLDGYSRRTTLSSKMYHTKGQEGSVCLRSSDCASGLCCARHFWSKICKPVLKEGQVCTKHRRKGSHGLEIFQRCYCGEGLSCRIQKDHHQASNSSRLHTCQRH
Test [10] concerns Inhibin beta A chain (activin A). The experiment in a line: small molecules binding activin A – biochemical, small-molecule microarray, 635 nm fluorescence scan, primary screen (AID 1107).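 Also: mouse activin A protein probed at 4.33 µg/mL on printed slides; score merges bound-protein fluorescence near 667 nm with spot signal-to-noise.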 To be noted: INHBA, higher = more signal.
Test [11] concerns Human papillomavirus type 1a protein E7 (residues 44-93). The experiment in a line: small molecules binding HPV E7 44-93 – biochemical, small-molecule microarray, residues 44-93, 635 nm fluorescence, primary screen (AID 1108).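 Also: E7 fragment applied at 1 µg/mL in TBST for 1 h at 4 C; score combines spot fluorescence with its signal to noise ratio.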 The note with it: fluorescence 635 nm, higher = more signal.
The nature of test [12]: hepatitis C replication reporter changes, two-sided – Huh7 cells, luciferase reporter, HCV replication inhibitor project, primary screen (AID 1109).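 Also: huh7 hepatoma cells harbouring a luciferase neomycin HCV replicon reporter; luciferase luminescence as measure of HCV replicon replication; test concentration not given here.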 To be noted: Huh7 HCV replicon luciferase reporter, 48 h; higher = more signal.
The target in test [13] is Left-right determination factor 2 (Homo sapiens) (UniProt O00292). The experiment in a line: small molecules binding LEFTY2 protein – biochemical, small-molecule microarray, 635 nm fluorescence scan, primary screen (AID 1110). To be noted: higher = more signal.
Chain of Left-right determination factor 2 (Homo sapiens) (O00292 whole entry, looked up): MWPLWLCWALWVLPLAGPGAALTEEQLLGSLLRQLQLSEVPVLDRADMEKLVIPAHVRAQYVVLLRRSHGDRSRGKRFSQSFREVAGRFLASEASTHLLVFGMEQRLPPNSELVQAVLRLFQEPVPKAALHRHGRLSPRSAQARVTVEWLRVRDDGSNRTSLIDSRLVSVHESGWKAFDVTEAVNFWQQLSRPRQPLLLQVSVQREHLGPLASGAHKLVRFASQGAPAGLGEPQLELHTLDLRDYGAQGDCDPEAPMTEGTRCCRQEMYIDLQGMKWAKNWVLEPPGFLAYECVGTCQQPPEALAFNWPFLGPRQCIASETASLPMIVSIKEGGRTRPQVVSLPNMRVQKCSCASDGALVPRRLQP
The target in test [14] is Calmodulin-1 (Homo sapiens) (UniProt P0DP23). The test is described as follows: small molecules binding calmodulin-1 with EGTA – biochemical, small-molecule microarray, Cy5-labelled CALM1, profiling panel (AID 1111).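 Also: labelled calmodulin applied in Tris saline Tween buffer holding calcium plus EGTA and DTT.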 The note with it: Cy5-CALM1 binding fluorescence, higher = more signal.
For test [15] the target is unchanged. The test is described as follows: small molecules binding Ca-loaded calmodulin-1 – biochemical, small-molecule microarray, Cy5-labelled CALM1, plus calcium, artefact control for SMM control-protein annotation, profiling panel (AID 1112).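 Also: score merges spot fluorescence with signal to noise from triplicate slides.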 The note with it: Cy5-CALM1 binding fluorescence, higher = more signal.
Test [16] in a line: probe aWnt5a binding to arrayed compounds – biochemical, biotinylated probe, 635/667 nm fluorescence, primary screen (AID 1113).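 Also: score merges 667 nm fluorescence intensity with signal-to-noise per printed feature.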 The note with it: small-molecule microarray, higher = more signal.
A short description of test [17]: probe aShh binding to arrayed compounds – biochemical, biotinylated probe, 635/667 nm fluorescence, primary screen (AID 1114).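 Also: probe is biotin-labelled aShh protein from a stem cell growth factor screen; measures binding of labelled protein to compounds printed on the slide; score merges feature fluorescence at 667 nm with signal-to-noise.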 To be noted: small-molecule microarray, higher = more signal.
Test [18] can be described thus: probe aNog binding to arrayed compounds – biochemical, biotinylated probe, 635/667 nm fluorescence, primary screen (AID 1115).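 Also: probe is biotinylated aNog protein used at 0.15 µg/mL for 1 h at 4 C; z-score combines 667 nm fluorescence of each spot with its signal to noise.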 To be noted: small-molecule microarray, higher = more signal.
For test [19], the target named is Torsin-1A-interacting protein 1 (Homo sapiens) (UniProt Q5JTV8). The experiment in a line: compound microarray binding of lysate hLAP1 – cell lysate, small-molecule microarray, COS7 lysate, 635/667 nm fluorescence, primary screen (AID 1116). The note with it: 635 nm fluorescence, higher = more signal.
Chain of Torsin-1A-interacting protein 1 (Homo sapiens) (Q5JTV8 whole entry, looked up): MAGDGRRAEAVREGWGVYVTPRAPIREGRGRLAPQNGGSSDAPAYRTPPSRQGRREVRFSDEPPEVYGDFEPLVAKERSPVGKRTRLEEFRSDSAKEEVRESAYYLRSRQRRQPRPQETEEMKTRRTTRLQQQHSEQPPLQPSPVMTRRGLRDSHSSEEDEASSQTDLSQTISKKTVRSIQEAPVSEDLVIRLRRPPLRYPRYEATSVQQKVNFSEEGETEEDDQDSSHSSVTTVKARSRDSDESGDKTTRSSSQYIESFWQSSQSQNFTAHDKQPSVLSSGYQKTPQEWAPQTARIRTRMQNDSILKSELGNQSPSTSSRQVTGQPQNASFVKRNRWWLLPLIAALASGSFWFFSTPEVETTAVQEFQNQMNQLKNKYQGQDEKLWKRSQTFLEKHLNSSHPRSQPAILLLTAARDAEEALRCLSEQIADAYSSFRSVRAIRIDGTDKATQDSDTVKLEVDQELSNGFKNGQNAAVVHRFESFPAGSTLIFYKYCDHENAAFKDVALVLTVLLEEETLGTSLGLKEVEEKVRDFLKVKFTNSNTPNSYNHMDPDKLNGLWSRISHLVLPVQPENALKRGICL
Test [20] has as its target Alpha-bungarotoxin (Bungarus multicinctus) (UniProt P60615). The test is described as follows: compounds binding labelled alpha-BTX control protein – biochemical, small-molecule microarray, Alexa647 label, 635/667 nm fluorescence, artefact control for SMM control protein annotation, profiling panel (AID 1117). To be noted: alpha-BTX-A647 binding fluorescence, higher = more signal.

Chain of Follistatin-related protein 3 (Homo sapiens) (O95633 whole entry, looked up): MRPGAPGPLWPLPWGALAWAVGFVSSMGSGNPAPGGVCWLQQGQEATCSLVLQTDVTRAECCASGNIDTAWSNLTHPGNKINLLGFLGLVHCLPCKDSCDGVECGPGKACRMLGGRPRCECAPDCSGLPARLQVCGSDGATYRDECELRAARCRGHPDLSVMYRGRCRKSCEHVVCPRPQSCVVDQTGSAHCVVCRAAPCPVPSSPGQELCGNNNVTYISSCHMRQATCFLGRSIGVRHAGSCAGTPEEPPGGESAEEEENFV
Chain of Alpha-bungarotoxin (Bungarus multicinctus) (P60615 whole entry, looked up): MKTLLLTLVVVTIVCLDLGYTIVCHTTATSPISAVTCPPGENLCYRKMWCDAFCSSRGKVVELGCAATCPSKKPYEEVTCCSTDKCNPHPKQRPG

Consider `CCc1cc2c(nc1CC)CCN(CCC(C)=NOC[C@@H](O)[C@H]1O[C@@H]3OC(C)(C)O[C@@H]3[C@H]1O)C2`, for which the composite z-score was 0.569 in test [1]; -0.54 in [2]; -0.32 in test [3]; 0.123 in test [5]; 0.175 in [6]; 0.352 in test [7]. In addition, the composite z-score was determined as 0.285 in [8]; 0.453 in test [9]; 0.963 in test [10]; 0.176 in test [11]; 0.317 in test [13]; 1.68 in test [14]. The composite z-score is 0.0363 in [15]; -0.0607 in test [16]; -0.16 in [17]; -0.238 in test [18]; 0.455 in test [19]; 0.677 in test [20]. Further, the z-score in [4] is -0.173 (inactive); in test [12], -1.59.
For `CC1CC/C=C\[C@H]2OC34C=CCN(C(C)C)C(=O)[C@H]3N(CCCO)C(=O)[C@@H]4C2C(=O)O1` (stereo not given in full), the composite z-score in test [1] is 1.29; in [2], -0.268; in test [3], 0.0886; in [5] it was -0.79; in test [6], -0.785; in test [7], -1.74. For the same compound, the composite z-score was -1.21 in test [8]; -1.23 in test [9]; -0.476 in test [10]; -0.249 in [11]; -0.523 in test [13]; -1.04 in test [14]. For the same compound, the composite z-score in test [15] was 0.271; in [16], -0.184; in test [17], -0.181; in test [18], -0.0898; in test [19], 0.646; in test [20], -1.54. In addition, the z-score is -0.037 (inactive) in test [4] and -0.513 in test [12].
For `CCOC(=O)CCN1C(=O)[C@H]2[C@H]3[C@H](O)[C@H](O)CC(=NNC(=O)OCc4ccc(OC)cc4)[C@@H]3CC[C@H]2C1=O`, the composite z-score in test [1] is 0.0745; in test [2] it was -0.0545; in test [3], -0.476; in test [5], 0.567; in [6] it was 0.754; in test [7], 0.593. The composite z-score is 1.32 in test [8]; 0.819 in test [9]; 0.334 in test [10]; -0.75 in test [11]; 0.554 in test [13]; 0.715 in [14]. Besides, the composite z-score in [15] is -0.0636; in [16] it was -0.124; in test [17] it was -0.323; in test [18], -0.118; in test [19] it was 0.94; in test [20], 1.21. For the same compound, the values for the z-score in test [4] and in [12] were 0.454 (inactive) and -0.552, respectively.
As to `COC(=O)C1=C(C)N(Cc2ccccc2)[C@]23O[C@](C(=O)OC)(C(=O)N2[C@@H]1c1ccccc1)[C@H]1CCOC(=O)[C@H]13`, the composite z-score was 0.539 in [1]; 0.057 in test [2]; -0.733 in [3]; 1.1 in test [5]; 0.466 in test [6]; 0.482 in test [7]. The composite z-score in [8] was 0.63; in [9], 0.971; in test [10], 0.521; in test [11], 0.0415; in test [13], 0.548; in test [14], -0.348. For the same compound, the composite z-score in [15] is -0.832; in test [16], -0.0482; in test [17], -0.0769; in test [18], 0.171; in test [19], 0.333; in test [20], 0.0003. The figures for the z-score in test [4] and in [12] were -0.236 (inactive) and 0.233, respectively.
With `CCOc1ccc(N2C(=O)/C(=C/C=C/c3ccccc3OC)S(=O)(=O)C2c2cccc([N+](=O)[O-])c2)cc1` (stereo not given), the composite z-score in test [1] was -0.379; in test [2], 0.0757; in [3], 0.42; in test [5], 0.226; in [6], 0.342; in [7], 0.549. The composite z-score in [8] is 0.393; in [9], 0.218; in test [10], 0.61; in [11], -0.432; in [13] it was 0.49; in [14], 1.27. Also, the composite z-score is 0.545 in test [15]; 0.0017 in test [16]; -0.2 in test [17]; 0.0373 in test [18]; 0.351 in [19]; 0.321 in test [20]. Moreover, the values for the z-score in [4] and in test [12] were 1.04 (inactive) and -2.17, respectively.
